The list is not random: actives were taken first. Their share in the collection is about 4.1%.
DAX1 inh-1 = inhibitors of DAX1 repression of SF-1 activated StAR promoter; HEK293T StAR-luciferase reporter, SF-1/DAX-1 repression relief; inhibition, % at 6.8 µM; 370,000 tested, 1.1% active;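 active = inhibition above the mean over all tested compounds plus 3 SD, cut at about 3.6% in these data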;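 also: 0% = DAX-1 cells with DMSO and 100% = cells lacking DAX-1 with DMSO; higher inhibition means more luminescence from relief of DAX-1 repression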
hcDAF-12 act = activators of H. contortus DAF-12 nuclear receptor | HEK293 hcDAF-12 lit1-tk-luc reporter, luminescence; 0% DMSO, 100% Δ7-dafachronic acid | activation, % at 6.8 µM | 370,000 tested, 1.4% active | AID 652067;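 active = activation above the mean of all tested compounds plus 3 SD, cut at about 5.5% in these data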;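 also: 100% = response to 3 µM Δ7-dafachronic acid high control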
hgDAF12 agonist = agonists of H. glycines DAF-12 nuclear receptor; HEK293 GAL4-hgDAF12 UAS-luciferase reporter, agonist luminescence; normalized to butyrate control; activation, % at 6.8 µM; 370,000 tested, 1.8% active; AID 687014;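 active = activation above a cutoff set at the mean of all screened compounds plus 3 SD, cut at about 10% in these data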;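 also: 0% = DMSO wells and 100% = sodium butyrate wells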
DAX1 inh-2 = inhibits human nuclear receptor DAX1 | HEK293 Gal4-DAX1 luciferase reporter, luminescence | AID 504766 | inhibition, % at 6.75 µM | 340,000 tested, 0.99% active;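 active = inhibition above the mean over all tested compounds plus 3 SD, cut at about 4.2% in these data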;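 also: 0% = DAX1-transfected cells with DMSO and 100% = empty-vector control cells with DMSO; inhibition shows as a rise in luminescence from relieved DAX1 repression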
Target sequence (P51843 207-470 limits assumed): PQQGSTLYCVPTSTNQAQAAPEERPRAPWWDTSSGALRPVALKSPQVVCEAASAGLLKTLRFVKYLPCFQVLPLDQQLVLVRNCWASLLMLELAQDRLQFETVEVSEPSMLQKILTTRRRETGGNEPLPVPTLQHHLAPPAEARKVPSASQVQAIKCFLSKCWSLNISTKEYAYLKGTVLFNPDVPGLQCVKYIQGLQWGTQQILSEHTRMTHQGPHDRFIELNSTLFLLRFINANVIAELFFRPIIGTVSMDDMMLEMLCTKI
ssDAF-12 act = activates DAF-12 receptor from parasite S. stercoralis. HEK293 ssDAF-12/GRIP1 lit1-tk-luc reporter, luminescence; % of 3 µM dafachronic acid response. activation, % at 6.8 µM. 370,000 tested, 1% active;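 active = activation above the mean over all tested compounds plus 3 SD, cut at about 0.9% in these data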;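 also: 0% = DMSO-only wells and 100% = 3 µM delta7-dafachronic acid wells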
Active calls of the source: *; nt = no result given.

SMILES | DAX1 inh-1 | hcDAF-12 act | hgDAF12 agonist | DAX1 inh-2 | ssDAF-12 act
CCn1c(SCc2ccccc2Cl)nc2ccccc21 | 1 | 2 | 6 | 3 | -1
CC(C)NC(=O)NC1CCN(CC(=O)Nc2ccc3c(c2)OCCO3)CC1 | -3 | -3 | -1 | nt | -1
Cc1noc(C(=O)Nc2cccc(O)c2)c1Cl | 1 | 5.6* | 4 | 0 | 0
CCCc1cn(-c2ccc3c(c2)[C@]2(CC(=O)N(C)C2c2ccccc2)C(=O)N3CC(C)C)nn1 (some centres undefined) | -1 | 0 | 3 | nt | 0
Cc1ccc2c(c1)c(N=Nc1ccc([N+](=O)[O-])cc1)c(O)n2C | 0 | 6.0* | 0 | 1 | 0
Cc1ccc(NC(=O)NCCCN2CCCC2=O)cc1 | 1 | 0 | 1 | 1 | -1
O=C(NNC(=O)c1cccs1)c1cccc(F)c1 | 1 | 2 | -2 | -1 | 1.3*
CN(C)S(=O)(=O)c1ccc(N2CCCC2)c(C(=O)Nc2nc3ccc(F)cc3s2)c1 | 1 | 5 | 5 | 0 | 0.9*
O=C(NCCc1ccccc1)c1nc(-c2cccs2)no1 | 0 | 2 | 11* | -1 | 0
COc1cccc(C(=O)OCC(=O)Nc2nnc(-c3ccccc3)o2)c1 | 1 | 1 | 3 | 5.3* | -1
Cc1cccc(NC(=O)Nc2cccc3ccccc23)c1 | 0 | -2 | 2 | 2 | -1
N#Cc1ccc(/C=C2\CC3(OC(=O)c4cccc(F)c4)CCCN2C3)cc1 (centres undefined) | -2 | -1 | 2 | nt | -2
CC(C)(C)N1Cc2nnn(Cc3ccccc3)c2-c2cc(N3CCCCC3)ccc2S1(=O)=O | -2 | -3 | 1 | nt | 0
CC[C@H](CCC(=O)N(c1ccccc1)c1ccccc1)c1ccc(C)cc1 | -1 | -1 | 1 | nt | -1
O=C(NCC1COc2ccccc2O1)c1ccc(NC(=O)C(Cl)Cl)cc1 (centres undefined) | -1 | 1 | 8 | nt | -1
Cc1cccc(C(=O)Nc2nc3ncccn3c2-c2ccccc2)c1 | -1 | 0 | -2 | nt | -1
Cn1cccc1CNC(=O)Nc1ccc(Cl)c(Cl)c1 | 1 | 4 | 9 | 0 | -1
O=C(C1CC1)N1CCC(C(O)(c2ccccc2)c2ccccc2)CC1 | 0 | -1 | 0 | 5.1* | -1
Cc1noc(NS(=O)(=O)c2ccc(N/C=C\C(=O)c3cccs3)cc2)c1C | 2 | 5 | 7 | 2 | 0
CC1(CCc2ccccc2)NC(=O)N(CC(=O)Nc2ccccc2)C1=O (centres undefined) | 1 | 1 | 6 | 4.7* | -1
Cc1ccc2c(C)c(C(=O)N(C)C(C)c3ccon3)oc2c1C (centres undefined) | 4.2* | 1 | 6 | 2 | 0
COC(=O)c1cn(Cc2cccnc2)c(=O)c2ccccc12 | 0 | -2 | -1 | -1 | 0.9*
COc1cccc(-c2nnc(SCC(=O)Nc3ccc(OCc4ccccc4)cc3)n2Cc2ccco2)c1 | -2 | -2 | -2 | nt | -2
CCN(CC)C(=O)CC[C@H]1CC[C@]2(CCCN(S(=O)(=O)C3CCCCC3)C2)O1 | -1 | -2 | 1 | nt | -1
CC(C)c1onc(C(=O)N2CCOCC2)c1[N+](=O)[O-] | 0 | -2 | -1 | -1 | -1
SMILES | DAX1 inh-1 | hcDAF-12 act | hgDAF12 agonist | DAX1 inh-2 | ssDAF-12 act
CCN(CC)C(=O)CC[C@H]1CC[C@]2(CCCN(C3CCCCC3)C2)O1 | 1 | -1 | 1 | nt | -1
CCOC(=O)c1cc(C(=O)Nc2ccccc2F)nn1C | 3 | 5 | 13* | 1 | 0
CC1(C)CC(=O)C=C(c2ccc(COC(=O)c3ccccc3)cc2)C1=O | 3.9* | 3 | 11* | 2 | 0
CCN(CC1CCCO1)C(=O)c1cc(COc2cc(C)c(Cl)c(C)c2)on1 (centres undefined) | 0 | 5 | 7 | 1 | 1.5*
O=C(CSc1nc2ccccc2c(=O)n1NC(=O)c1ccccc1)c1ccccc1 | 3 | 4 | 12* | 3 | 1.2*
COc1ccccc1C(=O)NNC(=O)c1cccc([N+](=O)[O-])c1 | 0 | 2 | 1 | 0 | -2
O=C(NCCOc1ccccc1Cl)c1ncn[nH]1 | 0 | -1 | 1 | 1 | -2
C[C@@H]1OCN(C)[C@H]2C[C@H]3c4[nH]c5cccc(-c6ccc7c(c6)OCO7)c5c4CCN3C[C@@H]12 | -1 | 1 | -1 | nt | -1
CC(C)C[C@H](NC1(C(=O)NC2CCCCC2)CCOCC1)C(=O)NCC(c1ccccc1)c1ccccc1 | nt | -2 | 1 | nt | -2
CC(=O)Nc1nc(-c2cccs2)cs1 | 0 | 0 | 5 | 0 | -1
CC(C)(C)C(=O)Nc1ccc(-c2cn3ccsc3n2)cc1 | 4 | 5.9* | 10 | -3 | 1
O=C(CN1C(=O)NC2(CCCCCC2)C1=O)Nc1ccccc1[N+](=O)[O-] | 0 | 2 | -2 | 1 | -1
CCN(Cc1ccccc1)S(=O)(=O)c1ccc(F)cc1 | -1 | -1 | 2 | 0 | -1
O=C(N/N=C/c1ccc[nH]1)c1ccc2c(c1)OCO2 | 0 | 1 | 11* | 0 | -1
Cc1[nH]c2ccccc2c1C1(O)C(=O)N(C(C)C)c2ccccc21 (centres undefined) | 0 | 5.8* | 2 | 1 | 0
Cc1ccc(OCC(=O)N/N=C/c2c[nH]c3ccccc23)c([N+](=O)[O-])c1 | -1 | 6.2* | 2 | 2 | -1
O=C(CSc1nc2c(cnn2-c2ccccc2)c(=O)[nH]1)NC1CCS(=O)(=O)C1 (centres undefined) | 1 | -1 | -1 | 5.7* | -1
CC1=NN(c2ccccc2)C(=O)/C1=C\c1sccc1C | 0 | 3 | 2 | 1 | 1.7*
Cc1ccccc1N1CC(=O)N(c2ccccc2C)CC1=O | 0 | -2 | -2 | 2 | -1
C/C(=C\C(=O)Nc1nccs1)c1ccccc1 | 2 | 3 | 12* | 0 | 0
COc1ccc(C2CC(c3ccc(C)o3)=NN2C(C)=O)cc1 (centres undefined) | 2 | 1 | 9 | 1 | 0
CCOc1cc(/C=C2/SC(=S)N(Cc3ccccc3)C2=O)ccc1O | 0 | 6.4* | 9 | -1 | 0
Cn1cc(Cl)c(-c2nc3ccccc3[nH]2)n1 | 1 | 4 | 12* | 1 | 0
O=C(Nc1c(-c2ccc(C(F)(F)F)cc2)nc2ncccn12)c1ccc(F)cc1 | -1 | 1 | 6 | nt | -1
CCN(CC)CCNC(=O)c1cccc(NC(=O)C(=O)c2ccccc2NC(C)=O)c1 | 0 | 5.9* | 4 | 1 | 0
CCCCNC(=O)C[C@@H]1C[C@]2(C(=O)OCC)CCC3=C2N(CCC3)C1=O | 0 | 0 | 1 | nt | -1
